Source: PubChem BioAssay AID1963315 (National Center for Advancing Translational Sciences (NCATS), 2024)
Results filed as inconclusive are left out. Where a call stands in place of a potency, no number is given. Activity calls are given as the source filed them. Calls come from the whole dose curve.

Target: Tyrosine-protein kinase ABL1 (Homo sapiens) (UniProt P00519)
Assay: ABL1 kinase (ABL1-N-HiBiT) SDR gain of signal screen
Settings: Purified ABL1-N-HiBiT enzyme, Nano-Glo HiBiT luminescence, 30 min compound incubation; series mostly up to 32.9 µM
Excerpt: National Center for Advancing Translational Sciences (NCATS),
National Institute of Health (NIH), Maryland
Discovery and optimization of novel protein-binding ligands underlies many of the methods and applications of biology, drug discovery, clinical diagnostics, and environmental toxicology. Assays for detecting the interaction of, for example, a molecule with a macromolecular target also referred to here as the target of interest (TOI) is dependent on a compatible output technology. Depending on the nature and knowledge surrounding the TOI, whether a receptor, enzyme, regulatory subunit or scaffold, or a sequence-defined nucleic acid folded into a complex tertiary structure, assay strategies can vary widely.
Here we exploit ligand-biased changes in the structural dynamics of the target protein to control reporter alpha complementation allowing a non-competitive, non-functional, non-separation measure of ligand-target interaction.
Secondly, we show the specificity and sensitivity of the SDR for the Abelson tyrosine kinase (ABL1) compared to the serine/threonine protein kinase A, using an enriched chemical library of 128 compounds selected, in part, for activity annotated with ABL1 kinase activity using the Pharos database (3).
(1) A. S. Dixon et al., NanoLuc Complementation Reporter Optimized for Accurate Measurement of Protein Interactions in Cells. ACS Chem Biol 11, 400-408 (2016).
Chemistry & Biology, 19, 1060 - 1072 (2012).
(3) K. J. Kelleher et al., Pharos 2023: an integrated resource for the understudied human proteome. Nucleic Acids Res 51, D1405-D1416 (2023).
PROTOCOL TABLE (as described by Inglese J, Shamu CE and Guy RK. 2007)
SEQUENCE No. (e.g., 1, 2, 3, etc.); […] (e.g., C. elegans, Compounds, Incubation, Read, etc.); VALUE and DESCRIPTION.
1. Reagent. Dispense 4 uL ABL1-N-HiBiT enzyme per well at a final enzyme concentration of 10 nM in buffer without ATP (SDR assay) into columns 2-48 of four replicate Greiner 1536-well white, solid bottom high base, medium plates per assay. Dispense respective buffer without enzyme at 4 uL/well in column 1 of assay plates using BioRaptr 2.
2. Compounds. Library compounds added at 23 nL/well by pin transfer. DMSO neutral control and imatinib positive control added at 25 nL/well, transfer by Mosquito dispenser.
3. Incubation. Incubate enzyme and compounds at room temperature for 30 min, protected from light.
4. Reagent. (SDR assay) Add 3 uL/well of Nano-Glo HiBiT reagent (Promega) to assay plates with or without ATP.
5. Incubation. (SDR assay) Incubate enzyme solution and HiBiT reagent at room temperature for 10 min, protect from light.
6. Detector. (SDR assay) Luminescence measured using CCD-based camera (ViewLux) with settings as follows: Exposure, 1 sec; Gain, High; Speed, Slow; Binning, 2X.
Inglese J, Shamu CE and Guy RK, Reporting data from high throughput screening of small molecule libraries, Nature Chemical Biology, 2007, 3(8): 438-441. doi.org/10.1038/nchembio0807-438.

Chain of Tyrosine-protein kinase ABL1 (Homo sapiens) (P00519 whole entry, looked up): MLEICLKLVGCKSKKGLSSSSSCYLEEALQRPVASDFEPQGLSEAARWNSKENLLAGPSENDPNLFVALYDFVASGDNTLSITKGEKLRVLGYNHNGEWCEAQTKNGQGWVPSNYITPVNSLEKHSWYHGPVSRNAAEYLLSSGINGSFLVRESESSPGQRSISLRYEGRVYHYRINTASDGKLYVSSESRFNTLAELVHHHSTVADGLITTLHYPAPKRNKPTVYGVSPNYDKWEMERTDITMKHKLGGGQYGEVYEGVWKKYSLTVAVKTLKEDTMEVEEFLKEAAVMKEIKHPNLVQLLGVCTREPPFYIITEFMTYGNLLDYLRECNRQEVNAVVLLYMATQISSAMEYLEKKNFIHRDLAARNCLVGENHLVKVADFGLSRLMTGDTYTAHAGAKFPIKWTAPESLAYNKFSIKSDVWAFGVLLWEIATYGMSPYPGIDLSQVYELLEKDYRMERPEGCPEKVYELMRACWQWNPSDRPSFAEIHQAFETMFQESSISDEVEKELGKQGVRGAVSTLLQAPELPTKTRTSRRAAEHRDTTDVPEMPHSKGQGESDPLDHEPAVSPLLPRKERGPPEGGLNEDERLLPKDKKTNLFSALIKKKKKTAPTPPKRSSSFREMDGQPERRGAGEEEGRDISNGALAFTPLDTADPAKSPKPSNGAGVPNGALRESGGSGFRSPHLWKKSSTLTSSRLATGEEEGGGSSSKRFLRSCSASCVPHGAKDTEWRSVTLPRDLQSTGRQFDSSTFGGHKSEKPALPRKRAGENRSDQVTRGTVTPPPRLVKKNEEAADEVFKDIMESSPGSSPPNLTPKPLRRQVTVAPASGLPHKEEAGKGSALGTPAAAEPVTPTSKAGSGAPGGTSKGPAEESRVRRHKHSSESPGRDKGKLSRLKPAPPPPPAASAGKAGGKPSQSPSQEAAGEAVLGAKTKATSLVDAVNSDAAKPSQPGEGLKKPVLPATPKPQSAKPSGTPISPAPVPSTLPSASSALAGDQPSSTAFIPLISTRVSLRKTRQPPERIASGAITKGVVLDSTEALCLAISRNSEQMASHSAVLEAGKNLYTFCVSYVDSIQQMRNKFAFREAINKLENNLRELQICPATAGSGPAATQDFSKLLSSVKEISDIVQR

SMILES | Potency
C/C(O)=C(\C#N)C(=O)Nc1cc(Br)ccc1Br | inactive
Cc1[nH]nc2ccc(-c3cncc(OC[C@@H](N)Cc4c[nH]c5ccccc45)c3)cc12 | inactive
O=[N+]([O-])O[C@H]1CO[C@H]2[C@@H]1OC[C@H]2O[N+](=O)[O-] | inactive
CCNC(=O)C[C@@H]1N=C(c2ccc(Cl)cc2)c2cc(OC)ccc2-n2c(C)nnc21 | inactive
N#Cc1cn([C@@H]2O[C@H](CO)[C@H](O)[C@@H]2O)c2ncnc(N)c12 | 6.05 µM (active)
O=C(NCCCNc1nc(Nc2ccc(N3CCOCC3)cc2)ncc1C1CC1)C1CCC1 | inactive
